The list is not random: actives were taken first. Their share in the collection is about 3%.
KLF5 inhibitor = kruppel-like factor 5 inhibition | DLD-1 KLF5 promoter-luciferase reporter, luminescence | inhibition, % at 5 µM | 0.23% of 290,000 active | AID 1700;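 active means inhibition above a per-plate limit of that plate's mean compound inhibition plus 3 SD, cut at about 60% in these data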;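 further: 0% = DMSO wells and 100% = LY294002 at 200 µM; higher means less KLF5 promoter-driven luciferase light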
SKKanGAS inh = SKKanGAS growth inhibition; 1.3% of 300,000 active; AID 1662; inhibition, % at 7.5 µM; S. pyogenes SKKanGAS, kanamycin growth, BacTiter-Glo, 6 h;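 active means mean replicate score, as percent of positive control median, at least 50; inconclusive means mean below 50 but one replicate at or above 50; inactive means mean and every replicate below 50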;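 further: strain carries kanamycin resistance gene driven by streptokinase promoter and grows in 40 µg/ml kanamycin; loss of luminescence reflects streptokinase promoter inhibition or plain growth inhibition; 0% = median of DMSO wells and 100% = positive control at its reference dose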
CSC inhib = cancer stem cell inhibition | cancer stem cell-like cells viability, luminescence | inhibition, % at 7.5 µM | 1.1% of 300,000 active | AID 2717; in the data active means inhibition above about 75%; inconclusive means no clear call, values can overlap the other calls; tested in HMLE shEcad cells
aSyn 5UTR inh = MLPCN primary screen, SNCA 5' untranslated region; alpha-synuclein 5'UTR reporter, inhibitor activity; inhibition, % (tested at 7.5 µM); 0.82% of 300,000 active; AID 1813; in the data active means inhibition above about 60%; inconclusive means no clear call, values can overlap the other calls;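 further: H4 neuroglioblastoma cells stably carrying SNCA 5'UTR luciferase fusion; 0% = DMSO wells and 100% = positive control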
IEC-6 cytotox = IEC-6 cytotoxicity, counter-screen for KLF5 inhibitors | luminescence viability | inhibition, % at 5 µM | 0.78% of 290,000 active | AID 1825; in the data active means inhibition above about 22%;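 further: 0% = plate median of test compound wells and 100% = cytotoxic reference compound wells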
* hit, by the source's call; ? = inconclusive; nt = not tested or not shown.

SMILES	KLF5 inhibitor	SKKanGAS inh	CSC inhib	aSyn 5UTR inh	IEC-6 cytotox
Cc1nn(Cc2ccc(F)cc2)c2sc(C(=O)Nc3ccccc3N3CCOCC3)cc12	19	10	27	14	6
CC1=NN(c2cccc(C(=O)O)c2)C(=O)/C1=C\C=C/c1ccccc1	-21	-1	nt	-64	4
CC(=O)Oc1ccc(-c2csc(Nc3cccc(C)n3)n2)cc1	-250	-3	79*	-250	-9
COC(=O)c1nc(NC(=S)NC(=O)c2cccs2)sc1C	-113	60*	-9	-80	-4
O=C(N/N=C/c1ccc([N+](=O)[O-])o1)c1cn(-c2ccccc2)nc1-c1ccccc1	-5	22	6	-48	0
COc1ccc(CCN2C(=O)c3[nH]nc(-c4ccccc4O)c3C2c2cccc(Cl)c2)cc1 (centres undefined)	-17	71*	18	-38	5
O=C(c1cnn2c(C(F)(F)F)cc(-c3ccc(F)cc3)nc12)N1CCc2ccccc2C1	1	62*	1	6	-2
O=C1CCC(=O)N1Cc1c(Cl)cccc1Cl	-17	12	1	18	4
Cc1ccc(NC2=C(N3CCCCC3)C(=O)c3ccccc3C2=O)cc1	17	3	-1	-45	-1
O=C(CSc1cccc[n+]1[O-])NN(c1ccccc1)c1ccccc1	-11	1	-20	-20	-1
CCOC(=O)c1c(NC(=O)C2C3C=CC(CC3)C2C(=O)O)sc(C)c1C (centres undefined)	-1	3	13	10	-13
Cn1c(-c2c(N)n(C3CCCC3)c3nc4ccccc4nc23)nc2ccccc21	-20	102*	68	5	4
Clc1ccc(CSc2ccc(-c3ccccn3)nn2)cc1	4	-6	127*	-132	-1
O=c1c(Cl)c(NCc2ccccc2)cnn1C12CC3CC(CC(C3)C1)C2	-9	1	77*	8	9
CCCCN(Cc1ccco1)C(=O)C1CCCN(c2ncnc3c2nc2n3CCCCC2)C1 (centres undefined)	-11	-9	-3	36	-1
CN(C)CCN(C(=O)c1ccccc1Cl)c1nc2c(Cl)cccc2s1	-7	0	9	-37	-2
O=C(c1cnn2c(-c3ccccc3)cc(-c3ccccc3)nc12)N1CCN(Cc2ccccc2)CC1	nt	30	16	19	nt
CCOC(=O)c1c(NC(=O)Cn2cnc([N+](=O)[O-])n2)sc(C)c1C	-3	-12	-6	23	2
Cc1c(C(=O)NNC(=S)NCc2ccc(Cl)cc2)oc2ccccc12	-3	82*	19	12	3
CCOc1ccc(-c2nc[nH]c2[N+](=O)[O-])cc1	-31	-12	-9	21	-5
COc1ccc(Nc2nc3ccc(OC)cc3s2)cc1	-101	-3	nt	-120	-5
COC(=O)c1sc(-c2ccc(C(C)(C)C)cc2)cc1NC(=O)c1ccccc1C(=O)O	-112	54*	26	-67	3
O=c1c(O)c(-c2cccs2)oc2ccccc12	-31	76*	19	-55	4
CCOC(=S)SCC(=O)Nc1nc(-c2ccc(Br)cc2)cs1	-19	10	85*	70*	-5
O=C(Cn1nc(CNc2ccc(Cl)cc2)[n+]2c1CCCCC2)c1ccc(Br)cc1	10	84*	-1	5	8
SMILES	KLF5 inhibitor	SKKanGAS inh	CSC inhib	aSyn 5UTR inh	IEC-6 cytotox
Cc1ccc(NC(=O)c2ccc(C#CC3(O)CCCCC3)cc2)cc1C	-12	51*	nt	6	1
COc1ccc(C(=O)/C=C/c2ccc(OC)c(Cn3nnc4ccccc43)c2)cc1	-19	8	77*	-25	-6
CCn1cc(C(=O)NNC(=O)c2ccc(Cl)cc2)c(=O)c2ccc(C)nc21	15	0	-10	-9	-4
O=C(N/N=C/c1ccc(O)cc1)c1cccc(C(F)(F)F)c1	-34	-12	-10	8	2
O=C(/C(=N\Nc1ccc(Br)cc1)Sc1nnnn1-c1ccccc1)c1ccccc1	-16	28	26	-12	3
COc1ccc(C)cc1NC(=O)CSc1nnc(COc2ccccc2)n1Cc1ccco1	-17	5	38	35	0
C=CCNC(=O)c1c2c(nc3ccccc13)-c1ccccc1CC2	-4	-7	-3	4	0
Cc1c(Cl)cccc1-c1ccc(CNCc2ccccn2)o1	-10	83*	13	0	0
Cc1ccc(F)cc1NC(=O)C1CC(=O)N(CCc2ccccc2)C1 (centres undefined)	-2	-15	11	0	2
O=C(C[n+]1cccc(Br)c1)c1ccc(-c2ccccc2)cc1	-46	3	31	-32	-7
CC(=O)NC(c1cccs1)c1cc(F)c2cccnc2c1O (centres undefined)	nt	nt	51	nt	nt
CCOC(=O)C1=C(C)NC(C)=C(C(=O)OCC)C1C(=O)OCC(=O)NCc1ccccc1OC	nt	nt	-2	nt	nt
O=C(/C=C/c1ccco1)Nc1nc(-c2ccccc2)cs1	-93	6	18	-250	3
O=[N+]([O-])c1cnc(Sc2ccncn2)s1	-5	18	107*	-1	12
COC(=O)c1ccccc1NCc1cc(=O)oc2cc(O)c(O)cc12	-2	20	92*	-5	-3
Nc1nc(CCl)nc(Nc2ccc3ccccc3c2)n1	-59	-6	nt	23	47*
c1ccc(CN2CCC(Nc3nc(-c4cccs4)nc4ccccc34)CC2)cc1	-13	-5	109*	62*	15
COc1ccc(CN2CCC(CO)(Cc3cccc(C(F)(F)F)c3)CC2)cc1Cn1cccn1	-18	-8	16	6	-1
CCN(CC)c1ccc(/C=N/Nc2nc(C)cc(=O)[nH]2)c(O)c1	-4	7	17	95*	-1
O=C(Nc1nc(-c2ccccc2)cs1)c1ccccc1NS(=O)(=O)c1ccc(F)cc1	21	85*	121*	63*	13
COc1ccc(C(C(=O)NC2CCCCC2)N(C(=O)CCl)c2cccc(Cl)c2)cc1 (centres undefined)	-3	-9	109*	-74	-4
Nc1nc(Nc2ccccc2)nc(NC2CCCCC2)c1[N+](=O)[O-]	-35	79*	104*	35	-7
COc1ccc(OC)c(C2CC(=O)c3c([nH]c(C(=O)OCC4CCCO4)c3C)C2)c1 (centres undefined)	-34	3	51	-24	0
CC(C)S(=O)(=O)c1nsc2nc(=O)c(/C=C3\C=Nc4ccccc43)c(N)n12	-13	-25	-3	-13	3
O=C(CN(C(=O)CCC(=O)Nc1nccs1)c1cccc(F)c1)NCCc1ccccc1	3	-6	-18	-1	2
SMILES	KLF5 inhibitor	SKKanGAS inh	CSC inhib	aSyn 5UTR inh	IEC-6 cytotox
C/C(=N\Nc1nc(N2CCCCC2)nc(N2CCOCC2)n1)c1cccs1	8	1	-8	-23	-6
Cc1ccccc1NC(=S)N/N=C/c1ccc(O)cc1O	-50	16	70	-38	1
CCOC(=O)Cn1nc(C)c(NC(=O)c2ccc(Cl)c([N+](=O)[O-])c2)c1C	-22	5	9	-27	-4
Cc1ccc(C)n1-c1ccc(-c2ccnc(N)n2)cc1	-5	nt	nt	nt	-7
OCCN1CCN(C2CCC(c3ccc(F)cc3)c3ccc(F)cc32)CC1 (centres undefined)	nt	7	83*	12	nt
Cc1ccc(-n2c(C)cc(/C=C3\SC(=O)NC3=O)c2C)cc1	-190	31	2	-174	-14
